Test results reported in the supplement of paper PMC6522484.
± gives the standard deviation of the averaged measurements.

Experiments:
[1] = tested on: DLD1; assay: cell viability (CellTiter-Glo) relative to plate median (fraction of plate median); higher = more viable cells; settings: 5 µM; treatment time 24 h; reporter: 7TFP
How it was run: (§1)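 Stable lentiviral TCF/Wnt firefly luciferase reporters (7TFP or TCF4/Wnt) were present in the colorectal cancer cell lines used. These cells received library compounds at a final 5 µM for 24 h, and parallel plates were read for firefly luciferase or CellTiterGlo luminescence. Each well was normalised to the plate median, and the value reported is the mean of two independent replicates.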

[2] = tested on: HCT116; assay: as above; settings: 5 µM; treatment time 24 h; reporter: TCF4/Wnt
How it was run: as §1

[3] = tested on: SW480; assay: as above; settings: 5 µM; treatment time 24 h; reporter: 7TFP
How it was run: as §1

[4] = tested on: DLD1; assay: TCF/Wnt firefly luciferase reporter signal relative to plate median (fraction of plate median); higher = higher Wnt reporter signal; settings: 5 µM; treatment time 24 h; reporter: 7TFP
How it was run: as §1

[5] = tested on: SW480; assay: as above; settings: 5 µM; treatment time 24 h; reporter: 7TFP
How it was run: as §1

SMILES | cell viability [1] | cell viability [2] | cell viability [3] | TCF/Wnt firefly luciferase reporter signal [4] | TCF/Wnt firefly luciferase reporter signal [5]
C/C=C/C=C/c1cc2cc3c(c(O)c2c(=O)[nH]1)C1(CC3)C(O)=c2c(=O)c3c(=O)cc(OC)c(=O)c=3c(=O)c2=C1O (stereo not given) [Fredericamycin] | 1.03 ± 0.042 | 0.934 ± 0.022 | 1.04 ± 0.076 | 1.06 ± 0.21 | 0.981 ± 0.084
CC(C)(O)CC[C@@H](O)[C@](C)(O)[C@H]1CC[C@@]2(O)C3=CC(=O)[C@@H]4C[C@@H](O)[C@@H](O)C[C@]4(C)[C@H]3CC[C@]12C | 0.977 ± 0.021 | 1.08 ± 0.042 | 1.01 | 1.1 ± 0.21 | 1.14 ± 0.064
CCOC(=O)C1=C(C)NC(C)=C(C(=O)OC)C1c1cccc([N+](=O)[O-])c1 (stereo not given) | 0.964 ± 0.03 | 1.02 ± 0.15 | 0.95 ± 0.057 | 1.06 ± 0.035 | 1.01 ± 0.039
